From PubChem BioAssay
For part of these data: Results with a measured potency or affinity are listed apart. Calls of active or inactive are those of the source. Unless noted, no rule for the calls is given here.

What was measured:
[1] = antimalarial activity against Dd2 strain (AID 2302;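 active = growth inhibition above 50% at the single 2 µM test dose, taken to imply half-maximal potency below 2 µM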;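 also: 0% = DMSO untreated growth and 100% = chloroquine plus artemisinin killed control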); conditions: P. falciparum Dd2 in RBCs, LDH growth readout, 72 h; at 2 µM; active compounds read high
[2] = HepG2 cytotoxicity, primary screen, cytotoxicity control for P. falciparum antimalarial project, cell-based, ATP luminescence (AID 2303;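 active = inhibition above 50%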;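 also: 0% = DMSO wells and 100% = digitonin-killed cells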); conditions: HepG2 viability, 24-48 h, at 10 µM, active compounds read high
[3] = biological target: L-lactate dehydrogenase (Plasmodium falciparum (isolate CDC / Honduras)) (UniProt Q27743); assay: PfLDH activity inhibition – cell lysate, 3D7 strain, counter-screen for P. falciparum growth inhibition project (AID 2304);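 also: 0% = vehicle and 100% = reference inhibitor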; conditions: P. falciparum 3D7 crude extract, LDH APAD/NBT absorbance; at 2 µM; active compounds read high
L-lactate dehydrogenase (Plasmodium falciparum (isolate CDC / Honduras)), sequence (Q27743 whole entry, looked up): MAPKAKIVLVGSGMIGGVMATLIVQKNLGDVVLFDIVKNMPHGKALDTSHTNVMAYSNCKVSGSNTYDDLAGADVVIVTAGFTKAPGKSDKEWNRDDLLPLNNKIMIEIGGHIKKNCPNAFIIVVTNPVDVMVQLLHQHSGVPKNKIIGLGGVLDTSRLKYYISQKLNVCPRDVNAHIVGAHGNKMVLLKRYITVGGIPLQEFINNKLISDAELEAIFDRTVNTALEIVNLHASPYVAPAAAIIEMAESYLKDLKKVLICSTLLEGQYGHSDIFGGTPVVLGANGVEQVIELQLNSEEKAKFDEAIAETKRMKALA

[4] = inhibition of 3D7 malaria parasite growth – strain 3D7 (AID 2306);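 also: 0% = DMSO wells and 100% = chloroquine plus artemisinin control wells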; conditions: P. falciparum 3D7 erythrocytic growth, LDH absorbance, 72 h; at 2 µM; active compounds read high
[5] = biological target: Calcium-dependent protein kinase 1 (Plasmodium falciparum (isolate 3D7)) (UniProt P62344); assay: PfCDPK1 kinase inhibitors, biochemical, TCAMS library (AID 1159585; cut-off not given, nearly all actives have IC50 up to about 0.98 µM;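 also: inhibitors leave more ATP so luminescence rises with inhibition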); conditions: recombinant PfCDPK1, Kinase-Glo ATP depletion luminescence
Calcium-dependent protein kinase 1 (Plasmodium falciparum (isolate 3D7)), sequence (P62344 whole entry, looked up): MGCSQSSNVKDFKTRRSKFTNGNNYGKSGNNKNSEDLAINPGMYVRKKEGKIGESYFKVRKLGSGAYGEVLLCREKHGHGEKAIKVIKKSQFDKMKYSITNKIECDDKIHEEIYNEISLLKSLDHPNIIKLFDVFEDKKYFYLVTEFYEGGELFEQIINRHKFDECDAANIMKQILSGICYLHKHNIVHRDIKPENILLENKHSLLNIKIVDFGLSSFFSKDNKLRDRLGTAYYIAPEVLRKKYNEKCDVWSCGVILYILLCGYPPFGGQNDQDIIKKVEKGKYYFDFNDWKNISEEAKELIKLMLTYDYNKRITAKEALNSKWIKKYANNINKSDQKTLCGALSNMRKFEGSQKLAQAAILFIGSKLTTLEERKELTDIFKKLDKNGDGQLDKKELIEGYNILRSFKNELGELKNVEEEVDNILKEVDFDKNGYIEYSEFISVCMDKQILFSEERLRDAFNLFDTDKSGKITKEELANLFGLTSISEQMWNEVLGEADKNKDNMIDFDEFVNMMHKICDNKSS

[6] = biological target: Plasmodium falciparum protein kinase 6 (PK6, PF3D7_1337100) (UniProt Q8IDW1); assay: PfPK6 kinase inhibitors, biochemical, TCAMS library (AID 1159586); conditions: recombinant PfPK6, Kinase-Glo ATP depletion luminescence
Plasmodium falciparum protein kinase 6 (PK6, PF3D7_1337100), sequence (Q8IDW1 1-305): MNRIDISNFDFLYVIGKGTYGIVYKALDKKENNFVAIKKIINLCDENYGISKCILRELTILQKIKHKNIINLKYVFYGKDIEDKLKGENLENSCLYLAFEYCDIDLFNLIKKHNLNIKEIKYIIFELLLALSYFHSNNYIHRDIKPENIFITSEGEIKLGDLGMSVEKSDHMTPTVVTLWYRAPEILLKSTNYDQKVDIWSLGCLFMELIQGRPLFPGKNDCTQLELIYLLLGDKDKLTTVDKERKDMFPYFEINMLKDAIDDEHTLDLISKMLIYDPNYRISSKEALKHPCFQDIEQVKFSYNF

[7] = biological target: Protein kinase 7 (PK7), Plasmodium falciparum 3D7 (PF3D7_0213400) (UniProt Q7YTF7); assay: inhibition of Plasmodium PK7 catalytic activity – biochemical, TCAMS antimalarial set, Kinase-Glo luminescence (AID 1159587); conditions: recombinant PfPK7, Kinase-Glo ATP depletion luminescence
Protein kinase 7 (PK7), Plasmodium falciparum 3D7 (PF3D7_0213400), sequence (Q7YTF7 1-343): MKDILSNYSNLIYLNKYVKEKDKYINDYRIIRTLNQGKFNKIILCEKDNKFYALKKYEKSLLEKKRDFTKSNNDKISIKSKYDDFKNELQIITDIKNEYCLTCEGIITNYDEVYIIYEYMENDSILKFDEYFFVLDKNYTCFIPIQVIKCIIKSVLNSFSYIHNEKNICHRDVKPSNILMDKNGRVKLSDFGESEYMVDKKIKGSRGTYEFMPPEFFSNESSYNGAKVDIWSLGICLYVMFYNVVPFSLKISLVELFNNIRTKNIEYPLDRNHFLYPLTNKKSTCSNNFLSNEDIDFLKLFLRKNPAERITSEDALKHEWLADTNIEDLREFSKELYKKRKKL

[8] = biological target: Calcium-dependent protein kinase 4 (Plasmodium falciparum (isolate 3D7)) (UniProt Q8IBS5); assay: PfCDPK4 kinase inhibitors, biochemical, TCAMS library (AID 1159588; cut-off not given, nearly all actives have IC50 up to about 0.91 µM); conditions: recombinant PfCDPK4, Kinase-Glo ATP depletion luminescence
Calcium-dependent protein kinase 4 (Plasmodium falciparum (isolate 3D7)), sequence (Q8IBS5 whole entry, looked up): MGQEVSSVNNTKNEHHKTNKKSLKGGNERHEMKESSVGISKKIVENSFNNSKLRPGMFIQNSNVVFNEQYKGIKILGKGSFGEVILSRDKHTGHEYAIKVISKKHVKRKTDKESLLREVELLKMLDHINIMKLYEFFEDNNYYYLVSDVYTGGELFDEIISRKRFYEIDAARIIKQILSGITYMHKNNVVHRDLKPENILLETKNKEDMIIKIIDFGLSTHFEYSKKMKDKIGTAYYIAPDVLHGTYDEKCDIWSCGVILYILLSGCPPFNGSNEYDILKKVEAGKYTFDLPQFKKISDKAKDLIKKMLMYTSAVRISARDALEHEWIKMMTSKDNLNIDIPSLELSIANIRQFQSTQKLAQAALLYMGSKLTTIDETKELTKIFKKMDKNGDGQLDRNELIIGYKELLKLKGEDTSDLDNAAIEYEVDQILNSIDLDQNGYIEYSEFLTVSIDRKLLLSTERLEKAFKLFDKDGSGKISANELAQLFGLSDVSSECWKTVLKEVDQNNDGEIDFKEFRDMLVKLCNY

COc1c(C2CCN(CCCCNC(=O)c3ccc(-c4ccc(NC(=O)C(F)(F)F)cc4)cc3)CC2)ccc2c1CCCC2
active: inhibition [2] 95% | growth inhibition [4] 86%
inactive: growth inhibition [1] 33% | inhibition [3] 8% | outcome [5] | outcome [6] | outcome [7] | outcome [8]

O=C(/C=C/c1cccc2c1OCO2)Nc1ccnc2ccncc12
inactive: growth inhibition [1] 35% | inhibition [2] 17% | inhibition [3] -4% | outcome [5] | outcome [6] | outcome [7] | outcome [8]
active: growth inhibition [4] 90%

CCN(CC)c1ccc(NC(=S)NC2CCN(CCCCCNC(=O)/C=C/c3ccc(Cl)c(Cl)c3)CC2)cc1
inactive: inhibition [2] 16% | inhibition [3] 3% | outcome [5] | outcome [6] | outcome [7] | outcome [8]
active: growth inhibition [1] 58% | growth inhibition [4] 100%

O=C(O[C@@H]1CN[C@H](C#Cc2cc3c(Nc4ccc5c(cnn5Cc5ccccc5)c4)ncnc3s2)C1)N1CCCC1
active: growth inhibition [1] 87% | growth inhibition [4] 99%
inactive: inhibition [2] 8% | inhibition [3] -1% | outcome [5] | outcome [6] | outcome [7] | outcome [8]

CNCCNCc1cccc(-c2cccc(-c3nc4c(C)cccc4[nH]3)c2)c1
active: growth inhibition [4] 98%
inactive: growth inhibition [1] 9% | inhibition [2] 6% | inhibition [3] 1% | outcome [5] | outcome [6] | outcome [7] | outcome [8]

Cc1ccc(CNC(=O)[C@H](CCCN)Nc2nc(NCC3CCCCC3)ncc2C)cc1
active: growth inhibition [4] 92%
inactive: growth inhibition [1] 5% | inhibition [2] 1% | inhibition [3] 3% | outcome [5] | outcome [6] | outcome [7] | outcome [8]

Cc1ccc2nc(NC#N)[nH]c2c1
active: growth inhibition [4] 96%
inactive: growth inhibition [1] -3% | inhibition [2] 7% | inhibition [3] 2% | outcome [5] | outcome [6] | outcome [7] | outcome [8]

COc1ccc(NC(=O)c2ccc(-c3nc(-c4cccc(C(F)(F)F)c4)cs3)cc2)cc1N1CCN(C)CC1
active: growth inhibition [1] 59% | growth inhibition [4] 98%
inactive: inhibition [2] 29% | inhibition [3] 6% | outcome [5] | outcome [6] | outcome [7] | outcome [8]

O=S(=O)(Nc1cc2c(cc1OCCCN1CCCCC1)CCNCC2)c1ccc(-c2ccc(Cl)cc2)cc1
active: inhibition [2] 77% | growth inhibition [4] 100%
inactive: growth inhibition [1] 19% | inhibition [3] 2% | outcome [5] | outcome [6] | outcome [7] | outcome [8]

Cc1ccc2[nH]c(-c3ccc(/C=C/C(=O)NC4CCN(Cc5ccccc5)CC4)cc3)nc2c1C
inactive: inhibition [2] 22% | inhibition [3] 4% | outcome [5] | outcome [6] | outcome [7] | outcome [8]
active: growth inhibition [1] 92% | growth inhibition [4] 101%

COc1cc2sc(=NC(=O)c3cccc([N+](=O)[O-])c3)n(C)c2cc1OC
active: growth inhibition [1] 79% | growth inhibition [4] 92%
inactive: inhibition [2] 5% | inhibition [3] -3% | outcome [5] | outcome [6] | outcome [7] | outcome [8]

O=c1ccc2ccc(F)c3c2n1CC3CN1CCC(NCc2ccc(-c3cccc(Cl)c3)nc2)CC1 (stereo not drawn)
inactive: growth inhibition [1] 33% | inhibition [2] 16% | inhibition [3] 3% | outcome [5] | outcome [6] | outcome [7] | outcome [8]
active: growth inhibition [4] 96%

COc1ccc2ccccc2c1C=NNc1cc(C)nc2cc(C(F)(F)F)ccc12
active: growth inhibition [4] 92%
inactive: growth inhibition [1] 4% | inhibition [2] 1% | inhibition [3] 0% | outcome [5] | outcome [6] | outcome [7] | outcome [8]

Cc1cc2nc(-c3ccc(C(=O)NCc4ccc(Cl)c(Cl)c4)cc3)[nH]c2cc1C
inactive: inhibition [2] 6% | inhibition [3] 1% | outcome [5] | outcome [6] | outcome [7] | outcome [8]
active: growth inhibition [1] 83% | growth inhibition [4] 96%

Cc1cc(C)c(-c2n[nH]c3c2C(c2cccc(Cl)c2)N(Cc2ccco2)C3=O)c(O)c1 (stereo not drawn)
active: growth inhibition [1] 89% | growth inhibition [4] 96%
inactive: inhibition [2] -3% | inhibition [3] -1% | outcome [5] | outcome [6] | outcome [7] | outcome [8]

CN(c1ccc2c(c1)nc(Nc1cc(C(C)(C)C)on1)n2C)c1ccnc(Nc2ccc(CS(C)(=O)=O)cc2)n1
active: inhibition [2] 77% | growth inhibition [4] 89%
inactive: growth inhibition [1] 13% | inhibition [3] -6% | outcome [5] | outcome [6] | outcome [7] | outcome [8]

COc1ccc(C(=O)CCC(=O)N(CCSC(C)(C)C)Cc2ccc(-c3ccc(CNCCc4ccc(S(C)(=O)=O)cc4)cn3)cc2)cc1F
active: growth inhibition [4] 98%
inactive: growth inhibition [1] 42% | inhibition [2] 9% | inhibition [3] -3% | outcome [5] | outcome [6] | outcome [7] | outcome [8]

CCc1c(CCNCCCCCCNCCc2ccccc2)ccc(OC)c1OC
inactive: growth inhibition [1] 3% | inhibition [2] 33% | inhibition [3] -2% | outcome [5] | outcome [6] | outcome [7] | outcome [8]
active: growth inhibition [4] 102%

Cc1c(C(=O)N(C)C)sc2c1c(=O)n(Cc1ccccc1)c(=O)n2CC(=O)Nc1ccccc1F
inactive: inhibition [2] 13% | inhibition [3] -1% | outcome [5] | outcome [6] | outcome [7] | outcome [8]
active: growth inhibition [1] 98% | growth inhibition [4] 97%

COc1ccc(NC(=O)N2CCCN(CCCCCNC(=O)/C=C/c3ccc(C(F)(F)F)cc3)CC2)cc1Cl
inactive: growth inhibition [1] -5% | inhibition [2] 21% | inhibition [3] 4% | outcome [5] | outcome [6] | outcome [7] | outcome [8]
active: growth inhibition [4] 93%

O=C(Cc1ccccc1)NC(Nc1ccc([N+](=O)[O-])cc1)C(Cl)(Cl)Cl (stereo not drawn)
inactive: inhibition [2] 21% | inhibition [3] 1% | outcome [5] | outcome [6] | outcome [7] | outcome [8]
active: growth inhibition [1] 100% | growth inhibition [4] 99%

CCC(Cc1cnc2nc(N)nc(N)c2n1)c1ccc(C(=O)O)cc1 (stereo not drawn)
active: growth inhibition [4] 93%
inactive: growth inhibition [1] -2% | inhibition [2] 15% | inhibition [3] -2% | outcome [5] | outcome [6] | outcome [7] | outcome [8]

O=C(N[C@@H](Cc1ccccc1)[C@H](O)CNCCC(F)(F)F)c1cccc(CCC2CC2)c1
active: growth inhibition [4] 87%
inactive: growth inhibition [1] 13% | inhibition [2] -4% | inhibition [3] 5% | outcome [5] | outcome [6] | outcome [7] | outcome [8]

CN(C)C(CNC(=O)c1cc(-c2ccncc2)c(-c2ccc(Cl)c(O)c2)o1)c1ccccc1 (stereo not drawn)
active: growth inhibition [4] 91%
inactive: growth inhibition [1] 28% | inhibition [2] 28% | inhibition [3] 0% | outcome [5] | outcome [6] | outcome [7] | outcome [8]

COc1ccc2nc3cc(Cl)ccc3c(NCCCO)c2c1
inactive: inhibition [2] 32% | inhibition [3] -1% | outcome [5] | outcome [6] | outcome [7] | outcome [8]
active: growth inhibition [1] 100% | growth inhibition [4] 100%

CC(Cc1ccc(CN2CCN(Cc3ccccc3)CC2)cc1)NCC(O)c1cccc(C(F)(F)F)c1 (stereo not drawn)
inactive: inhibition [3] -7% | outcome [5] | outcome [6] | outcome [7] | outcome [8]
active: growth inhibition [1] 98% | inhibition [2] 51% | growth inhibition [4] 97%

O=[N+]([O-])c1cccc(NC(=S)N2CCCN(Cc3ccc(Cl)cc3Cl)CC2)c1
active: growth inhibition [1] 50% | growth inhibition [4] 94%
inactive: inhibition [2] 3% | inhibition [3] 4% | outcome [5] | outcome [6] | outcome [7] | outcome [8]

CC(C)N1CCN(C(CN2CCN(CCCOc3ccc4ccccc4c3)CC2)c2ccc(F)cc2)CC1 (stereo not drawn)
active: growth inhibition [1] 91% | inhibition [2] 59% | growth inhibition [4] 101%
inactive: inhibition [3] 5% | outcome [5] | outcome [6] | outcome [7] | outcome [8]

COc1ccc2nccc([C@@H](O)CN3CCC(NCc4nc5c(F)cccc5[nH]4)CC3)c2c1
active: growth inhibition [4] 103%
inactive: growth inhibition [1] 6% | inhibition [2] -6% | inhibition [3] -7% | outcome [5] | outcome [6] | outcome [7] | outcome [8]

COC(=O)c1cccc(CNCc2cccc(-c3ccc(-c4nc5ccc(C(F)(F)F)cc5[nH]4)cc3)c2)c1
active: growth inhibition [1] 83% | growth inhibition [4] 102%
inactive: inhibition [2] 13% | inhibition [3] 3% | outcome [5] | outcome [6] | outcome [7] | outcome [8]

CCCNC(=O)C1Cc2cc(OC)c(OC)cc2C2(N1)C(=O)N(Cc1cccc(OC)c1)c1ccccc12 (stereo not drawn)
inactive: inhibition [2] 11% | inhibition [3] 3% | outcome [5] | outcome [6] | outcome [7] | outcome [8]
active: growth inhibition [1] 63% | growth inhibition [4] 91%

COc1ccc(Cl)cc1NC(=O)Nc1ccc2c(c1)CCN(C1CCC1)CC2
active: growth inhibition [4] 98%
inactive: growth inhibition [1] 19% | inhibition [2] 38% | inhibition [3] -2% | outcome [5] | outcome [6] | outcome [7] | outcome [8]

O=C(c1ccc(-c2cnc3[nH]cc(-c4ccc(C(=O)N5CCOCC5)cc4)c3c2)cc1)N1CCOCC1
active: growth inhibition [4] 91%
inactive: growth inhibition [1] -3% | inhibition [2] 19% | inhibition [3] -4% | outcome [5] | outcome [6] | outcome [7] | outcome [8]

CCCc1ccc(-c2csc(NC(=O)c3ccc([N+](=O)[O-])o3)n2)cc1
inactive: growth inhibition [1] 13% | inhibition [3] 4% | outcome [5] | outcome [6] | outcome [7] | outcome [8]
active: inhibition [2] 72% | growth inhibition [4] 85%

COc1ccc(CN2CCCC(N3CC4(OC3=O)c3ccccc3-c3ccccc34)C2)c(O)c1 (stereo not drawn)
inactive: growth inhibition [1] 34% | inhibition [2] 14% | inhibition [3] 7% | outcome [5] | outcome [6] | outcome [7] | outcome [8]
active: growth inhibition [4] 92%

CC1CCN(CCNC(=O)c2ccc3c(=O)n(Cc4ccc(Cl)cc4)c(=S)[nH]c3c2)CC1
active: growth inhibition [1] 75% | growth inhibition [4] 101%
inactive: inhibition [2] 6% | inhibition [3] 4% | outcome [5] | outcome [6] | outcome [7] | outcome [8]
